Here are results for 40 sequences from the supplement of paper PMC6555819.

The test system of the assay is VDR:RXRa (NR concentration 270 nM, RXRa partner concentration 90 nM). The assay is described as follows: PBM binding z-score (relative to random genomic background probes); higher = stronger binding; sequences stand for … in GC…GCGATTGACAGCGTAGAATGAAGG
The method, then:
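Protein-binding microarray (Agilent 4x180K custom design, double-stranded 60-nt probes: 5' GC cap, 34-nt variable region, 24-nt constant primer region; full probe sequence given). Purified or IVT nuclear receptor:RXRα heterodimers (3:1 NR:RXRα, mostly 270:90 nM) or homodimers were incubated for 1 h in PBS with 2% milk and no ligand, then detected with Alexa488 antibodies. Fluorescence from o1-orientation probes (~5 replicates averaged) was converted to z-scores against 500 random hg19 background probes. Variable regions are seed direct-repeat (DR0–DR5) sites, all their single-nucleotide variants and half-site ablations.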
Sequence TCGCGTAGGTTACCAATGGGGCATTCAGCTTTCT registered a PBM binding z-score of 0.236.

Regarding ATATGTAGGTTATATCCGGGTCATTCAGGCTATG, the PBM binding z-score was 4.11.

The sequence TCTTGTAGATCAATAGAGGTAAAGAAAGTGCGCT came in with a PBM binding z-score of 0.45.

Sequence GCTAGCAAGCCATTTGGGTCACTCAATGACGGGC had a PBM binding z-score of -0.0244.

As to AGAATGAGGTTAGACGTAGATCAGGGAAGAAAGT, the PBM binding z-score is 0.639.

Take TCGAGTAGGTTAGGCGCATTCAGAATGGCGTCGA: the PBM binding z-score is -0.563.

GATAGAGGGTCAAGGCCAGAGTACGCGTATTGAT returned a PBM binding z-score of 3.37.

Regarding GCTATGAGTTGAAAGGGCAACCGAATGATTCTCG, the PBM binding z-score was 1.2.

AGAACGAGGGCAATGAGTTGGTAGCACGGGTGGC: the PBM binding z-score worked out at 4.09.

Sequence ACTATTGGTTGACTTAGGGCAACCGATACGACGC had a PBM binding z-score of 0.175.

Sequence CGTCACAGTTCAAGGTAACGTAACAGAAAGCAGC displayed a PBM binding z-score of 1.61.

Turning to ATCTCTAGGTGACCAAGTTCAGTGAATGCCGAAC, the PBM binding z-score was found to be 4.77.

Take ACTATTAGCTGACTTAGGGCAACCGATACGACGC: the PBM binding z-score is -0.114.

As to TCTGCTAGGTCAGTTGGCCAGCTAACGAGCTGCC, the PBM binding z-score was -0.113.

As for ATATGTAGGTTGCATCCGGGTCATTCAGGCTATG, the PBM binding z-score worked out at 3.47.

As for CGTCGAAGGTCAGAGAGGTCAGTGAATGCCGAGT, the PBM binding z-score stood at 7.5.

CGTGCAAGGTCAATGCTAGGTCAGTGAAAGCATT gave a PBM binding z-score of 5.24.

In turn, AGAACGAGGGCACGCTGAGTAGATAGCAGAGTAG came in with a PBM binding z-score of 0.928.

With CCGAATGGGGCATAAGGTTACCATAAGCCAGCCC, the PBM binding z-score is 0.232.

CCTAGCAGTCCAGGGTCACTCAAGCATTTCGCTT registered a PBM binding z-score of 2.69.

Take TCATCTAGGTAATACAGGTGAAAGTCGGCATCTA: the PBM binding z-score was 0.916.

The sequence AATACAGGGTCACTAGCCCAGAGTAGGTACGAAT showed a PBM binding z-score of 4.

Regarding ATACCAAGGTGATCGTGAGGTCGATGATACTAAC, the PBM binding z-score was 1.9.

Consider CAAACTTGGTCAAAGGTCAAAGTCGAGCCAACCA, for which the PBM binding z-score came out at 5.59.

With TTACCAAGGTGAGCTGAGGTCTTTGATCCAACTC, the PBM binding z-score is 0.497.

With GCTAGTTGGTCAGTAAAAGGTCACACTCCGGTCG, the PBM binding z-score was 3.76.

As to GCTTACGGGACAAAGGTTATAGCATGAATAGAAT, the PBM binding z-score was 1.24.

As for AATACAGGGTCACTAGGCTAGAGTAGGTACGAAT, the PBM binding z-score was 4.05.

In turn, GCTTGGAGGACAAGGTCAGAGCTTTGTCCGTAGA displayed a PBM binding z-score of 1.41.

With CAGCCTCGGTCAGGGCCAGTATAGGAGGAACGTT, the PBM binding z-score is -0.628.

Regarding GCAGACCGGTGAAACGCAGGTAACTCAGGGTGGC, the PBM binding z-score was -0.857.

Consider CCTCGCAGGCCAGGGTCACTCAAGCATTTCGCTT, for which the PBM binding z-score came to 2.41.

For TCTTGTAGATCAGCAGGGTAAGAAAGCTGGCCAA, the PBM binding z-score stood at 0.195.

Regarding AGTCAAACTTCACTAGGTAACGTAAGATTCAGCT, the PBM binding z-score was -0.0334.

Regarding CAAACTAGGTCACGAAAGGCCAAAGTCGAATGAC, the PBM binding z-score is 4.15.

Consider ATCTCTAGGTAATGTTCAGTGAAAGATCGATAGA, for which the PBM binding z-score was 0.188.

The sequence CCTGCTAGGTCATGGTCGGCTAATCTACAGTATG gave a PBM binding z-score of 1.57.

ACAGACAGGTGAGTGAAGGTACCTCAGCTGGACG registered a PBM binding z-score of -0.805.

CCTATTAGTTGACCATAAGGGAAACCGAAGCTCG registered a PBM binding z-score of 0.226.

Sequence TCTATTAGTTGAATAGGGCAACCGAAACAGCGGA gave a PBM binding z-score of 0.6.
